From PubChem BioAssay (NCI)
About 83,000 compounds went through this panel and 20% of them were active in at least one assay; those are over-represented in the sample as a whole.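 Cells were grown in 96-well plates and exposed to the test compound at a single concentration for 48 hours; results are reported as percent growth, with values below 10 considered active.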 Values without a mark were called inactive. Activity calls are given as the source filed them.

Each compound was assayed on MDA-MB-468 breast (assay: NCI-60 one-dose screen, 48 h (100 = growth as untreated, 0 = no growth, -100 = all killed)). Settings: 10 µM unless noted.

| SMILES | growth |
| --- | --- |
| CCN(CCNc1ccc(C)c2sc3cc(Cl)ccc3c(=O)c12)CC(C)(C)O | -19.3% (active) |
| O=C(Nc1cccnc1Nc1ccc(Cl)cc1)c1cn(Cc2cccc(Oc3ccccc3)c2)nn1 | 63.3% |
| CCOC(=O)c1c(-c2ccc(Cl)cc2)c(C#N)c2c(C#N)c(N)nn2c1N | 33.6% |
| C/C(=C(/C)C1CC1CCN(C(=O)c1ccc([N+](=O)[O-])cc1)S(=O)(=O)c1ccc(C)cc1)C1CCCCC1 (stereo not given) | 82.5% |
| COc1ccc(/C=N/c2cc(C(C)(C)C)nn2-c2ccccc2)cc1 | 124% |
| N/C(=N\c1nc2ccccc2s1)NC(=O)Nc1cccc(Cl)c1 | 35.5% |
| O=C(/C=C\c1ccccc1Cl)c1ccccc1 | 87.5% |
| COc1ccc2c3c([nH]c2c1)C(=O)c1nc(C)ccc1C3=O | 14.8% |
| CCOC(=O)n1cc(-c2nonc2-c2cn(C)c3ncccc23)c2ccccc21 | -8.56% (active) |
| CN1C(=O)/C(=C2\SC(=Nc3ccccc3)N(Nc3ccccc3)C2=O)c2ccccc21 | 94.7% |
| O=C1/C(=C\c2ccco2)SC(=S)N1CCc1ccc(O)cc1 | 54.9% |
| O=C(NC(=S)Nc1ccc(Cl)cc1)c1ccccc1 | -37% (active) |
| Cc1cc(C(O)CN(C)C)cc2c1ccc1cc(C(C)C)ccc12 (stereo not given) | -88.6% (active) |
| COc1ccc(S(=O)(=O)N(C)c2oc(-c3ccc(Cl)cc3)nc2C#N)cc1 | 32.1% |
| COc1ccc(NC(=O)c2sc3nc(C)c(C(=O)c4ccc(OC)cc4)cc3c2N)cc1 | 13.2% |
| COc1c(B(O)O)cccc1-c1nc2c(F)cc3n[nH]c(C)c3c2c2c1CCCC2 | -7.26% (active) |
| CN1CCN(c2ccc(Nc3nc(NCCNS(=O)(=O)c4ccc(Cl)cc4)c4sccc4n3)cc2)CC1 | 93% |
| Cc1cc2nc(NC(=O)CN3CCN(CCN4C(=O)c5cccc6cccc(c56)C4=O)CC3)sc2cc1C | 86.3% |
| O=C1C=CC[C@H](/C=C/c2ccccc2)O1 | 10.2% |
| O=C1c2cc3c(cc2-c2c1c1ccc(F)cc1c(=O)n2C[C@H](O)[C@@H](O)[C@H](O)CO)OCO3 | -45.2% (active) |

| SMILES | growth |
| --- | --- |
| Cc1[nH]n(C(=O)c2ccncc2)c(=O)c1N=Nc1ccc(S(=O)(=O)Nc2ccncn2)cc1 | 103% |
| N#CC(C#N)N=Nc1ccc(Br)cc1 | 0.0168% (active) |
| C=CCn1c(SCC(=O)Nc2ccc(C(=O)/C=C/c3cccc([N+](=O)[O-])c3)cc2)nnc1-c1c[nH]c2ccccc12 | 81.9% |
| O=C1C2=C(CCN(Cc3ccccc3)C2)N2CCN=C2N1Cc1ccc(C(F)(F)F)cc1 | 8.96% (active) |
| CC/C=C\C[C@H](O)C/C=C1/C(=O)C=C[C@@H]1C/C=C\CCCC(=O)OC(C)C | -17% (active) |
| c1cnc2n[nH]c(Nc3ncnc4c3sc3ncccc34)c2c1 | 96.5% |
| Clc1cc(Cl)cc(-c2ccc(-c3ccc(/C=N/NC4=NCCN4)cc3)s2)c1 | -3.62% (active) |
| Cc1c(C(N)=O)sc2c1c(=O)n(Cc1ccccc1)c1nnc(-c3ccc(Br)cc3)n21 | 29.8% |
| C=C(C)[C@@H]1CC[C@]2(CO)CC[C@]3(C)[C@H](CC[C@@H]4[C@@]5(C)CC[C@H](NCO)C(C)(C)[C@@H]5CC[C@]43C)[C@@H]12 | -74.8% (active) |
| N#C/C(=N\Nc1ccc(Cl)cc1)C(=O)C1CC1 | 27.1% |
| Nc1nc(N)c2nc3c(nc2n1)CCCCCCCCCC3 | 58.1% |
| CN1CCN(Cc2ccc(NC(=O)c3cnc(F)c(C#Cc4cnc(N)c5ncccc45)c3)cc2C(F)(F)F)CC1 | -5.56% (active) |
| COc1ccc2c(c1)O/C(=C\c1ncc([N+](=O)[O-])n1C)C2=O | -7.9% (active) |
| OCCN1CCN(CC/C=C2\c3ccccc3Sc3ccc(Cl)cc32)CC1 | -97.1% (active) |
| CCOC(=O)Nc1ccc2c(c1)/C(=N\NC(=S)NC)c1ccccc1-2 | 86.8% |
| COc1cc2c(c(OC)c1)C1c3ccccc3NC(=O)N1CC2 (stereo not given) | -0.759% (active) |
| Cc1ccc(-n2cc(/C=C/C(=O)c3ccc(S(C)(=O)=O)cc3)c(-c3ccc(S(C)(=O)=O)cc3)n2)cc1 | 106% |
| Nc1ccc2c(c1)C1(CCC2)NC(=O)NC1=O (stereo not given) | 97.4% |
| O=C(NCCCCCCCNC(=O)OCc1ccc2c(Cl)cc(Cl)c(O)c2n1)OCc1ccc2c(Cl)cc(Cl)c(O)c2n1 | -57.3% (active) |
| ClC(Cl)c1nc(-c2ccco2)n2nc(-c3ccccc3)cc2n1 | -54.2% (active) |
